Results reported in the supplement of paper PMC12636033.
± gives the standard deviation of the averaged measurements. Over roughly 33,000 sequences, “E-score (rank enrichment, -0.5 to 0.5)” has its median near -0.0068; the highest 2% begin near 0.24. The sample holds the highest values, similar sequences and a random draw of the others, so the mix is not that of the screen.

test system: muMax20 (Max(13-93) K31hArg/K57hArg, M65Nle); assay: PBM 8-mer E-score (E-score (rank enrichment, -0.5 to 0.5)); higher = stronger preferential binding
Procedure: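 Protein binding microarray (universal PBM chip covering all 10-mers in fixed probe flanks) with chemically synthesized human Max(13-93) bHLH-LZ analogs (not full-length Max) bearing noncanonical residues (hArg, Tha, Aib, Nle at 65) and aromatic Cys staples. Read-out per 8-mer (and its reverse complement): E-score (rank-based enrichment, -0.5 to 0.5) and Z-score of median probe intensity.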

| Sequence | PBM 8-mer E-score |
| --- | --- |
| ATAAGGAC | 0.0929 ± 0.069 |
| TCTCGACA | -0.0258 ± 0.011 |
| GTAGACAA | 0.173 ± 0.061 |
| GGTAAGGA | -0.00502 ± 0.057 |
| AAGAGCAC | 0.00129 ± 0.0028 |
| CTGTAACA | 0.0977 ± 0.058 |
| TCCACCCA | 0.00135 ± 0.18 |
| ATATCTTC | 0.273 ± 0.027 |
| AGTTTATC | 0.138 ± 0.08 |
| ATAAGGCC | -0.0432 ± 0.14 |
| ATGTGTTG | 0.225 ± 0.018 |
| TTATTGAA | 0.3 ± 0.045 |
| GCAGATGA | 0.0628 ± 0.064 |
| ATGTGTAC | 0.113 ± 0.057 |
| AATTGTAA | 0.196 ± 0.011 |
| TATTTCAA | 0.257 ± 0.016 |
| AATTAGTA | 0.28 ± 0.034 |
| AAACATGA | 0.169 ± 0.031 |
| CTTGAAAA | 0.117 ± 0.035 |
| CGGTTTTC | 0.00594 ± 0.054 |
| ACGTGATG | 0.294 ± 0.05 |
| GATACATA | 0.204 ± 0.044 |

| Sequence | PBM 8-mer E-score |
| --- | --- |
| ACGGTGCT | -0.0206 ± 0.018 |
| GAACGTGA | -0.00796 ± 0.078 |
| AGCGATTG | -0.152 ± 0.033 |
| CGGTATGA | -0.017 ± 0.021 |
| CACAACAA | 0.205 ± 0.098 |
| ACTGGATC | -0.0849 ± 0.029 |
| AACGTTAG | 0.091 ± 0.026 |
| AGCACTCG | -0.199 ± 0.078 |
| ATTACTCC | 0.182 ± 0.07 |
| CAACGAGA | 0.0722 ± 0.14 |
| CTAAGGTA | 0.0373 ± 0.061 |
| AGTAACAA | 0.117 ± 0.048 |
| GGTCGGCA | -0.172 ± 0.038 |
| AATGCGAT | 0.019 ± 0.029 |
| CCCCAGTA | 0.0363 ± 0.019 |
| ATCGCAAT | 0.0576 ± 0.054 |
| CAGCGCAC | -0.171 ± 0.087 |
| CACGTGAG | 0.344 ± 0.11 |
| AGACATAC | 0.0812 ± 0.086 |
| ACTTGATC | -0.00466 ± 0.064 |
| GTTAGTTA | 0.251 ± 0.048 |
| GGGGCGGA | 0.0311 ± 0.065 |

| Sequence | PBM 8-mer E-score |
| --- | --- |
| CTATATTC | 0.262 ± 0.052 |
| ACCCCCTG | -0.181 ± 0.16 |
| AACAAGAT | 0.22 ± 0.029 |
| ACCATGCA | 0.28 ± 0.096 |
| ACATCATC | 0.166 ± 0.041 |
| ATAGAAGC | 0.041 ± 0.086 |
| CCTAGCCG | -0.253 ± 0.052 |
| TACGTAGA | 0.0117 ± 0.044 |
| AAACACGT | 0.342 ± 0.016 |
| CAGTTGTC | -0.0724 ± 0.03 |
| CTTTGAAA | 0.159 ± 0.0086 |
| CGCACTCA | -0.0736 ± 0.0069 |
| AAAAAGAC | 0.0949 ± 0.026 |
| ATGTAAAT | 0.154 ± 0.09 |
| GTGTTTGA | 0.241 ± 0.042 |
| CATGATAA | 0.263 ± 0.034 |
| AATAACCA | 0.076 ± 0.0086 |
| CTTACTAC | 0.197 ± 0.1 |
| TGAAATCA | 0.102 ± 0.042 |
| ATTTCAAC | 0.146 ± 0.078 |
| ACACGTGC | 0.452 ± 0.05 |
| ATAATCAA | 0.0671 ± 0.022 |

| Sequence | PBM 8-mer E-score |
| --- | --- |
| GAAGCCGC | -0.115 ± 0.058 |
| CTTAAATA | 0.0909 ± 0.014 |
| AAACGAGA | 0.18 ± 0.13 |
| GGCTCCCA | -0.218 ± 0.099 |
| CTCTAACC | -0.0244 ± 0.061 |
| ACCAACAC | 0.174 ± 0.0053 |
| AACAAATA | 0.24 ± 0.0093 |
| TAGTGTGA | 0.15 ± 0.12 |
| CAGAGTTA | -0.06527 ± 0.00021 |
| GGAACGAC | -0.0812 ± 0.036 |
| ATCATGAT | 0.289 ± 0.0047 |
| AACAAGTA | 0.101 ± 0.0032 |
| GCCTCGGA | -0.187 ± 0.058 |
| ATGTCACG | 0.297 ± 0.063 |
| CGGTCTCA | -0.242 ± 0.2 |
| CTGGCCTC | -0.191 ± 0.03 |
| GAAATCAA | 0.0452 ± 0.11 |
| AATTAAGA | 0.253 ± 0.013 |
| AGATGGTG | -0.0739 ± 0.067 |
| AATCACAA | 0.172 ± 0.028 |
